The nature of assay [1]: Nuclear factor erythroid 2-related factor 2/antioxidant responsive element (Nrf2/ARE) small molecule agonists: qHTS cell viability counter screen in human keratinocytes (AID 1919968; active = well fitted curve in the direction sought with a large enough effect in the repeat runs; an effect the other way counts as inactive or inconclusive; note: nearly all actives have a fitted effect of over 55% in size). In short, it runs like this: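 Stably transfected HaCaT (KeratinoSens), 1,500/well. Test agents in DMSO were applied for 23 h, 37 C/5% CO2. CellTiter-Fluor was incubated 1 h before the fluorescence read.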

Assay [2] in a line: Nuclear factor erythroid 2-related factor 2/antioxidant responsive element (Nrf2/ARE) small molecule agonists: luciferase reporter gene qHTS assay in human keratinocytes (AID 1919969; note: nearly all actives have a fitted effect of over 35% in size). (In general: A reporter such as luciferase makes a cellular process visible.)
The target in assay [3] is Gonadotropin-releasing hormone receptor (Homo sapiens) (UniProt P30968). In words: Human gonadotropin-releasing hormone receptor (GnRHR) small molecule agonists, calcium flux assay in GnRHR-HEK293 cells (AID 1920063). Note: nearly all actives have a fitted effect of over 35% in size. Put shortly: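 Stable human GnRHR HEK293 line. 18 h plating, then calcium dye for 1 h at 37 C. Agonist-mode compound addition from DMSO stocks; fluorescence monitored 3 min.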
Gonadotropin-releasing hormone receptor (Homo sapiens), sequence (P30968 whole entry, looked up): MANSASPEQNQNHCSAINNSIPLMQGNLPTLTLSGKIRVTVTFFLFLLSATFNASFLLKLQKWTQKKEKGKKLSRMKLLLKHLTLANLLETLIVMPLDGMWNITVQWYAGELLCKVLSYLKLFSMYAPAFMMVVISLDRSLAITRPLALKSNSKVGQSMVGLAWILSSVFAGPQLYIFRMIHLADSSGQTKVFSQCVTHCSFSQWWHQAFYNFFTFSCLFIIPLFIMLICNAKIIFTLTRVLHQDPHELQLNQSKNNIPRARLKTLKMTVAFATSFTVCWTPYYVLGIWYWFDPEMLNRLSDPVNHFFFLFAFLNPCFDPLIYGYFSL

Assay [4] has as its target KiSS-1 receptor (Homo sapiens) (UniProt Q969F8). Nature of the assay: Human kisspeptin (KISS1R) small molecule agonists, calcium flux assay in KISS1R-HEK293 cells (AID 1920064; active = well fitted curve in the direction sought with a large enough effect in the repeat runs; an effect the other way counts as inactive or inconclusive). In short, it runs like this: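 After overnight (18 h) culture at 37 C/5% CO2, human KISS1R-HEK293 cells received calcium dye for 1 h, then test compound; emission at 540 nm (excitation 480 nm) was tracked for 3 min.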
On the technique in general: Calcium flux is commonly read through the fluorescence of an indicator in the cells.

Assay [5] is described as follows: G protein-coupled receptor (GPCR) small molecule agonists, calcium flux assay: HEK293 wild type cell line counter screen (AID 1920065). Put shortly: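 Following 18 h incubation at 37 C/5% CO2, plates got calcium dye for 1 h; compounds, ATP or DMSO were then pinned in and fluorescence followed kinetically (480/540 nm).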
Assay [6] is described as follows: p53 small molecule agonists, cell-based qHTS assay with human liver microsomes (AID 1963577). In short, it runs like this: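 Compounds act here after metabolic activation: human liver microsomes and NADPH, both at 0.5 mg/mL final, were co-added to p53RE-bla cells. Incubation ran 16 h at 37 C, followed by LiveBLAzer detection.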
Background: qHTS replaces the single test concentration by a dilution series.

The nature of assay [7]: p53 small molecule agonists, cell-based qHTS assay with human liver microsomes: qHTS cell viability counter screen (AID 1963579). Note: nearly all actives have a fitted effect of over 45% in size. In short, it runs like this: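 Cells carrying the p53 response-element beta-lactamase reporter are treated for 16 h at 37 C with test compounds in the presence of human liver microsomes and NADPH (both 0.5 mg/mL final); ATP-based CellTiter-Glo luminescence then reports viability.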

Assay [8] is described as follows: p53 small molecule agonists, cell-based qHTS assay with rat liver microsomes: qHTS cell viability counter screen (AID 1963580). Note: nearly all actives have a fitted effect of over 45% in size. Put shortly:
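Luminescent ATP readout (CellTiter-Glo, 30 min at room temperature) reports viability of p53RE-bla HCT-116 cells after 16 h at 37 C with test compounds under metabolic activation by rat liver microsomes and NADPH at 0.5 mg/mL final each.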

Assay [9] can be described thus: p53 small molecule agonists, cell-based qHTS assay: qHTS cell viability counter screen (AID 1963581). Note: nearly all actives have a fitted effect of over 45% in size. In short, it runs like this:
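qHTS counter screen: 16 h compound exposure at 37 C of p53RE-bla HCT-116 cells (4,000 per well, seeded 5 h prior), cell viability by ATP luminescence.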

The nature of assay [10]: p53 small molecule agonists, cell-based qHTS assay (AID 1963582; active = well fitted activation curve with a large enough effect in the signal ratio in the repeat runs, not every such curve was filed as active; the % refers to the signal ratio; note: potency is the fitted concentration of half-maximal effect). Put shortly:
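Measured: fluorescence from cleaved LiveBLAzer substrate. System: p53RE-bla cells, 16 h compound treatment at 37 C, 2 h substrate step at room temperature.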

Assay [11] has as its target 5-hydroxytryptamine receptor 2A (Homo sapiens) (UniProt P28223). In words: 5-hydroxytryptamine receptor 2A (HTR2A) small molecule antagonists, cell-based qHTS assay (AID 1963586). Note: nearly all actives have a fitted effect of over 45% in size. Put shortly: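 CHO cells stably expressing human HTR2A were plated for 18 h at 37 C, then loaded with calcium dye for 1 h. Compounds were preincubated 5 min at room temperature before DOI (4 nM solution) was added. Kinetic fluorescence was read for 3 min.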

For assay [12] the target is unchanged. In words: 5-hydroxytryptamine receptor 2A (HTR2A) small molecule agonists, cell-based qHTS assay (AID 1963587). Note: nearly all actives have a fitted effect of over 30% in size. Put shortly:
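HTR2A-CHO cells, plated 18 h at 37 C/5% CO2, dye-loaded 1 h at 37 C; compounds in DMSO added by pin tool (agonist mode). Intracellular calcium flux read as kinetic fluorescence on FDSS over 2 min at 1 s intervals.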

Assay [13] deals with Muscarinic acetylcholine receptor M1 (Homo sapiens) (UniProt P11229). In words: Cholinergic receptor muscarinic 1 (CHRM1) small molecule antagonists, cell-based qHTS assay (AID 1963588). Note: nearly all actives have a fitted effect of over 40% in size. Put shortly:
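Compounds were tested at 15 concentrations in three independent runs. Dye-loaded CHRM1-CHO cells were exposed 5 min at room temperature before stimulation by acetylcholine added at 50nM. Intracellular calcium was read kinetically on FDSS for 3 min.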

Assay [14] has the same target. Nature of the assay: Cholinergic receptor muscarinic 1 (CHRM1) small molecule agonists, cell-based qHTS assay (AID 1963589). Note: nearly all actives have a fitted effect of over 35% in size. In short, it runs like this: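 Kinetic fluorescence (1 s intervals) of calcium-sensitive dye in human M1 CHO cells after compound addition; cells pre-incubated 18 h at 37 C/5% CO2 and dye-loaded 1 h.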
A short description of assay [15]: cAMP Responsive Elements (CRE) small molecule agonists, cell-based qHTS assay (AID 1963590). In short, it runs like this: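 Test agents in DMSO were incubated 3 h at 37 C/5% CO2 with CRE-bla HEK 293T cells seeded 18 h earlier; LiveBLAzer B/G FRET substrate was added and read after 2 h at room temperature.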
Assay [16] in a line: cAMP Responsive Elements (CRE) small molecule antagonists, cell-based qHTS assay (AID 1963591; active = well fitted inhibition curve with a large enough effect in the signal ratio in the repeat runs, not every such curve was filed as active; the % refers to the signal ratio). Put shortly:
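Reporter line CRE-bla HEK 293T in dialyzed-FBS DMEM; cells preincubated 18 h, treated 3 h with compound plus NKH477 (0.25 uM final); LiveBLAzer FRET, 2 h RT.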

Assay [17] addresses Beta-2 adrenergic receptor (Homo sapiens) (UniProt P07550). In words: Adrenergic beta2 receptor (ADRB2) small molecule antagonists, cell-based qHTS assay (AID 1963592). Note: series mostly up to about 92 µM; nearly all actives have a fitted effect of over 50% in size. In short, it runs like this: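 Assay format: CHO-ADRB2 cells, 18-20hr seeding at 37C/5% CO2, then compound plus 1nM isoproterenol agonist mix for 0.5hr RT. Homogeneous time-resolved fluorescence cAMP detection after 1hr, expressed as 665/615 nm ratio.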

Assay [18] addresses D(2) dopamine receptor (Homo sapiens) (UniProt P14416). In words: Dopamine D2 receptor (DRD2) small molecule agonists, cell-based qHTS assay (AID 1963594). Note: nearly all actives have a fitted effect of over 35% in size. Put shortly:
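HEK293 cells stably expressing DRD2 were cultured 24 h at 37 C, then given Ro20-1724 (0.1 mM final) and compounds for 10 min at room temperature. NKH477 (200nM) was then added for 30 min. cAMP was read by HTRF.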

Assay [19] has the same target. In words: Dopamine D2 receptor (DRD2) small molecule antagonists, cell-based qHTS assay (AID 1963595; active = well fitted inhibition curve with a large enough effect in the signal ratio in the repeat runs, with a control signal flat; the % refers to the signal ratio). In short, it runs like this: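 HTRF cAMP read-out at 665 and 620 nm emission (340 nm excitation). Antagonist mode: compounds were tested against 12 nM quinpirole in DRD2-HEK293 cells, with 200 nM NKH477 raising cAMP and 0.1 mM Ro20-1724 blocking its breakdown.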

The nature of assay [20]: p53 small molecule agonists, cell-based qHTS assay with rat liver microsomes (AID 1963578). Put shortly: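 Read-out is beta-lactamase reporter fluorescence (LiveBLAzer, 2 h, room temperature, dark) in p53RE-bla cells treated 16 h at 37 C with compound, rat liver microsomes and NADPH, both 0.5 mg/mL final.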

“And” between values parts separate entries of the source, which are not always exact repeats. Equal values may be shown once. Records with an inconclusive call do not appear. The source made the active and inactive calls. Unless noted, calls come from the whole dose curve.

KiSS-1 receptor (Homo sapiens), sequence (Q969F8 whole entry, looked up): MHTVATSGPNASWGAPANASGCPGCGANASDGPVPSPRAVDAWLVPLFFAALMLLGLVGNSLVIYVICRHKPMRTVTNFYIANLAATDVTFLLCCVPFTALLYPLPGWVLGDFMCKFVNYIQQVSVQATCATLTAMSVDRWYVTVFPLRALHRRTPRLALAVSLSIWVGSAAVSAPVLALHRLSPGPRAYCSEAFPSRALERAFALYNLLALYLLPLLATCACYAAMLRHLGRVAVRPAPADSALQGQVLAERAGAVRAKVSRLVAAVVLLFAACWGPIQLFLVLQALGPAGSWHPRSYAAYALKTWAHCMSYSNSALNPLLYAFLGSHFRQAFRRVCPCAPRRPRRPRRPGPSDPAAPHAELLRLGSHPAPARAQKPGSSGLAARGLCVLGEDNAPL
5-hydroxytryptamine receptor 2A (Homo sapiens), sequence (P28223 whole entry, looked up): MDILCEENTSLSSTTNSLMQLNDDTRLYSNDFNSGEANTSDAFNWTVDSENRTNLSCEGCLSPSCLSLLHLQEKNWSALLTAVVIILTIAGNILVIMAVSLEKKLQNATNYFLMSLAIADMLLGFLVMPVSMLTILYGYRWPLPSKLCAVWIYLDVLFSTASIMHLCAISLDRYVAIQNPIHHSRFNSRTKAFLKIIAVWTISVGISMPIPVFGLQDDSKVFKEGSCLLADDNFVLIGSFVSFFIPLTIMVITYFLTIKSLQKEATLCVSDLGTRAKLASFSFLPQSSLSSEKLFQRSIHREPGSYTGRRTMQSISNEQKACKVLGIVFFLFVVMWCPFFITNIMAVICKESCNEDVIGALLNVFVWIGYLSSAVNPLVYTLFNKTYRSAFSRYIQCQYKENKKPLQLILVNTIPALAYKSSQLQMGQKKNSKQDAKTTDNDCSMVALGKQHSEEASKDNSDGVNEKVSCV
Beta-2 adrenergic receptor (Homo sapiens), sequence (P07550 whole entry, looked up): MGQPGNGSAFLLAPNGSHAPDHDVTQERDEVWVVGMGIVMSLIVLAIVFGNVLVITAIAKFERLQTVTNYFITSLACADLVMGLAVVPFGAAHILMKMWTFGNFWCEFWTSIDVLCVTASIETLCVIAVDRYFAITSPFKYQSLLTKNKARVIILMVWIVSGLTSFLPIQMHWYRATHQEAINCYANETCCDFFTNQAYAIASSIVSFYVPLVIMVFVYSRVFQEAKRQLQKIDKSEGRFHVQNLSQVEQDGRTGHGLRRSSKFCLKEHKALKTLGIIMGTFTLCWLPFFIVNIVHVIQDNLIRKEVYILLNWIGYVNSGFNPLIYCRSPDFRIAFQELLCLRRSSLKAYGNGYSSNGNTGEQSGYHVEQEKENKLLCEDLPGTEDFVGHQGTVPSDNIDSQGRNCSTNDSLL
D(2) dopamine receptor (Homo sapiens), sequence (P14416 whole entry, looked up): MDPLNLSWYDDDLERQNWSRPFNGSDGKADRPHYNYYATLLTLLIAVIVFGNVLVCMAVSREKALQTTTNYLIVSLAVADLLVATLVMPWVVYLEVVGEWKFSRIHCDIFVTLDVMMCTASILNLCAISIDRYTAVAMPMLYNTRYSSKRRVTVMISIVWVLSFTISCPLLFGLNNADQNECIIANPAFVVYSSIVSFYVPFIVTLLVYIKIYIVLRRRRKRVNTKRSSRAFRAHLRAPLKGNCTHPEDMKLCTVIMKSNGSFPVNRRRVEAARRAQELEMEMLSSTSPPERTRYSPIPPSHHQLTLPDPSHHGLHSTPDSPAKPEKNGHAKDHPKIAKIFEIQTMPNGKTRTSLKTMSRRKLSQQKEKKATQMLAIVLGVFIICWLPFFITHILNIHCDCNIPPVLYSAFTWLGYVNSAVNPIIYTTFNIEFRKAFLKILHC
Muscarinic acetylcholine receptor M1 (Homo sapiens), sequence (P11229 whole entry, looked up): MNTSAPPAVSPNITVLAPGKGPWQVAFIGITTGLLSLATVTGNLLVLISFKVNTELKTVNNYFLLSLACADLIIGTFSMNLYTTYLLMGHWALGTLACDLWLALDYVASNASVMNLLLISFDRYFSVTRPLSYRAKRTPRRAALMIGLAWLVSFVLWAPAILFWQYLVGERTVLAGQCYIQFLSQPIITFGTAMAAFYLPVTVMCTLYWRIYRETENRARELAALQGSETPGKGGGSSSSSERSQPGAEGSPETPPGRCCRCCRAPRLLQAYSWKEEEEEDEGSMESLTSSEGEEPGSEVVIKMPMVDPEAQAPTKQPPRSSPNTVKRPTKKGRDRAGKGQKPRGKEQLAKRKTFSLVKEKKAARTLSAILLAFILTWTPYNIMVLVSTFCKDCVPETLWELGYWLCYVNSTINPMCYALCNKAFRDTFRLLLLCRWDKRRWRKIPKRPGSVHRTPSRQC

Take `COc1ccc(C)cc1N`: the Potency entry in assay [1], in assay [2], in assay [3], in [4], in [5] and in assay [6] was “inactive” in each case. The Potency result in assay [7], in assay [8], in assay [9], in assay [10], in assay [11] and in [12] was “inactive” in each case. Besides, the Potency entry in assay [13], in [14], in assay [15], in assay [16], in assay [17] and in [18] was “inactive” throughout. Further, the Potency entry in [19] was “inactive”.

For the molecule `Cc1ccnc2c1NC(=O)c1cccnc1N2C1CC1`, the Potency entry in assay [1], in assay [2], in [3], in assay [4], in [5] and in [6] was “inactive” throughout. For the same molecule, the Potency result in [20], in assay [8], in assay [9], in assay [10], in assay [16] and in assay [17] was “inactive” each time. In addition, the Potency entry in assay [18] and in [19] was “inactive” each time.

Turning to `c1ccc2c(c1)[nH]c1ccccc12`, the Potency entry in assay [1], in [2], in assay [3], in assay [4], in [5] and in assay [6] was “inactive” in each case. For the same molecule, the Potency result in [7], in assay [8], in [9], in [10], in assay [11] and in assay [12] was “inactive” each time. Besides, the Potency result in assay [13], in assay [14], in [15], in assay [16], in assay [18] and in [19] was “inactive” each time.

As for `Nc1ccc2c(O)cc(S(=O)(=O)O)cc2c1`, the Potency result in assay [1], in assay [2], in assay [3], in assay [4], in [5] and in assay [6] was “inactive” each time. Besides, the Potency result in assay [7], in [8], in assay [9], in assay [11], in assay [12] and in assay [13] was “inactive” each time. Also, the Potency result in assay [14], in assay [15], in [16], in [18] and in assay [19] was “inactive” throughout. For the same molecule, the Potency in [10] was 12.9 µM (active) and 16.2 µM (active).

`CCCCCCCCCCC(CO)CCCCCCCC` (stereo not given): the Potency result in assay [1], in [2], in assay [3], in [4], in assay [5] and in [6] was “inactive” each time. Further, the Potency result in [20], in [8], in [9], in assay [10], in [11] and in [12] was “inactive” in each case. Besides, the Potency result in assay [13], in [14], in [15], in [16], in [17] and in [18] was “inactive” each time. In addition, the Potency entry in assay [19] was “inactive”.

For `Cc1ccc([N+](=O)[O-])cc1N`, the Potency entry in assay [1], in [2], in [3], in assay [4], in assay [5] and in assay [6] was “inactive” throughout. In addition, the Potency result in [20], in assay [8], in assay [9], in assay [11], in [12] and in assay [13] was “inactive” in each case. Further, the Potency result in [14], in [15], in [16], in assay [17], in assay [18] and in [19] was “inactive” each time.

As to `Cc1cccc(C)c1O`, the Potency entry in assay [1], in assay [2], in assay [3], in assay [4], in assay [5] and in [6] was “inactive” each time. Further, the Potency entry in assay [20], in assay [8], in [9], in assay [10], in assay [11] and in assay [12] was “inactive” throughout. The Potency result in assay [13], in [14], in assay [15], in assay [16], in assay [17] and in assay [18] was “inactive” in each case. Also, the Potency entry in assay [19] was “inactive”.
